Hits are enriched below; roughly 10% of the tested compounds scored in any of these assays.
NIH3T3 tox: kills NIH 3T3 cells. 94,000 tested, 4.3% active. Potency, µM (top dose mostly 96.7 µM), inactives show at the highest dose activity change, negative = cytotoxicity, usual class: inhibitors. NIH 3T3 viability, CellTiter-Glo ATP luminescence, 48-72 h. AID 1345082; also: nearly all actives have a fitted effect of over 55% in size
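Cells were seeded at 400 per well, treated with pin-transferred compound, and kept 48 or 72 hr at 37 °C before CellTiter-Glo addition and luminescence imaging of cellular ATP.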
HEK cytotox: cytotoxic compounds in HEK 293 cells; HEK 293 viability, ATP luminescence (CellTiter-Glo), 48-72 h; Potency, µM (top dose mostly 115 µM), for the others: at the top dose activity change, negative = cytotoxicity, most hits filed as inhibitors; 94,000 tested, 6.6% active; also: nearly all actives have a fitted effect of over 60% in size
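Cytotoxicity was scored by loss of ATP-coupled luminescence (CellTiter-Glo) in HEK 293 cells. Compound treatment ran 48 or 72 hr at 37 degree Celsius, 5% CO2, 95% humidity.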
hNpr1 antagonist: human Npr1 receptor antagonism. P16066. HEK293 hNpr1 GloSensor cGMP, ANP-stimulated luminescence. Potency, µM (titrated, usually from 46.3 µM), without a hit: top-dose activity change, negative = inhibition, usual class: inhibitors. 76,000 tested, 1.6% active. AID 1347048; calls by dose curve; also: nearly all actives have a fitted effect of over 60% in size
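Compound pre-incubated 30 min at room temperature on GloSensor-loaded HEK293 cells stably carrying hNpr1 and the pGS-40F cGMP biosensor. Stimulation uses hNppA at 0.1 nM final; luminescence is taken at baseline and 20 min post-agonist.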
GPT2 inhibitor: blocks human glutamate pyruvate transaminase 2 | Recombinant GPT2, coupled pyruvate oxidase/HRP Amplex Red fluorescence | AID 1671188 | Q8TD30 | Potency, µM (top dose mostly 57.7 µM), inactives show at the top dose activity change, negative = inhibition, hits mostly inhibitors | 100,000 tested, 0.25% active; also: nearly all actives have a fitted effect of over 60% in size
Target sequence (Q8TD30 whole entry, looked up): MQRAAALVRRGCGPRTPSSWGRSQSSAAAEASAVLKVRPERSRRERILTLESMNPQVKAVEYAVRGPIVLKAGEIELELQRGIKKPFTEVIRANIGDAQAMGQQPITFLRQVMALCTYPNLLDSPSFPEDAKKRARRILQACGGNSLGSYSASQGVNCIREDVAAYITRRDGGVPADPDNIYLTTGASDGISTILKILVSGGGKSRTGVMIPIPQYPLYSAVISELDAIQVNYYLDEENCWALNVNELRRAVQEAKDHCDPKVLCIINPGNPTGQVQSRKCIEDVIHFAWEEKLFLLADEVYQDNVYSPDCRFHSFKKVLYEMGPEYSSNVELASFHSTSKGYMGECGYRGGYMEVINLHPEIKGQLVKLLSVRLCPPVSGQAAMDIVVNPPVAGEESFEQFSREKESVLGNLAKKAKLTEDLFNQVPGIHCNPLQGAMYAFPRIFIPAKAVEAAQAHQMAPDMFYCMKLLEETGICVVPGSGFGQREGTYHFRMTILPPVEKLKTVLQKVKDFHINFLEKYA
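Fluorescence read-out: pyruvate from GPT2 turnover coupled to pyruvate oxidase, HRP and Amplex Red (0.2mM ThPP, 0.2U/mL PO and HRP, 50uM Amplex final). Substrates 250uM a-KG, 2mM L-alanine; enzyme 10ng/uL; 30 min RT.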
FLuc inh: blocks purified firefly luciferase enzyme activity | 76,000 tested, 2.5% active | AID 1347043 | Potency, µM (top dose mostly 115 µM), usual class: inhibitors | purified P. pyralis luciferase, luminescence, biochemical | P08659; also: nearly all actives have a fitted effect of over 65% in size
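Inhibitors were tested against purified firefly luciferase in a biochemical, low-substrate format (both substrates at 10uM) and luminescence measured with a CCD imager.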
An asterisk follows results filed as active; [ ] = dose if it differs, or a comment. Unless noted, calls follow the shape of the dose curve; as a rule, active = well fitted curve in the direction sought with a large enough effect; inconclusive = small, poorly fitted or top-dose-only effect, or another doubt; inactive = no such curve, though single readings can be large; an effect the other way counts as inactive or inconclusive. % is scaled to controls: 0 for no effect and ±100 for the full control effect; potency is read from the fitted curve at half-maximal effect.

`CN(CCCNC(=O)CN1CC2CC(C1)[C@H]1CCCC(=O)N1C2)C1CCCCC1` (some centres undefined) gave NIH3T3 tox inactive, HEK cytotox 9%, hNpr1 antagonist -8%, GPT2 inhibitor inactive and FLuc inh inactive.
`Cc1ccccc1N(C)C1CN(Cc2ccccc2)C1` gave NIH3T3 tox 89µM*, HEK cytotox inconclusive, hNpr1 antagonist -8%[70.6 µM], GPT2 inhibitor inconclusive and FLuc inh inactive.
Screening Cc1ccc(C(=O)N2CCCC3(CCNCC3)CC2)cc1Cl returned NIH3T3 tox 79µM*, HEK cytotox inconclusive, hNpr1 antagonist -1%, GPT2 inhibitor -27% and FLuc inh inactive.
For CC(=O)NC1(C)CCN(Cc2ccccc2-c2ccc3ccccc3c2)C1 (centres undefined) the results were NIH3T3 tox 79µM*, HEK cytotox inconclusive, hNpr1 antagonist -17%[70.6 µM], GPT2 inhibitor 3%[88.5 µM] and FLuc inh inactive.
`CN1CCCCC(CC(=O)N2CCCc3ccccc32)C1=O` (centres undefined) gave NIH3T3 tox -15%, HEK cytotox -10%, hNpr1 antagonist 2%, GPT2 inhibitor -7% and FLuc inh inconclusive.
For Cc1ccc(C(=O)N(C)Cc2cccc(C(F)(F)F)c2)cc1 the results were NIH3T3 tox inconclusive, HEK cytotox 100µM*, hNpr1 antagonist -10%[70.6 µM], GPT2 inhibitor inactive and FLuc inh inactive.
`Cc1cc(CNC(=O)c2cc(-c3ccc(N4CCOCC4)cc3)cc3c2OCCN3C)no1` gave NIH3T3 tox inconclusive, HEK cytotox inconclusive, hNpr1 antagonist 7%, GPT2 inhibitor 3% and FLuc inh inconclusive.
Screening COc1ccc(-c2noc(CC3CCN(C(=O)C4CC4)CC3)n2)cc1 returned NIH3T3 tox inconclusive, HEK cytotox inconclusive, hNpr1 antagonist inconclusive, GPT2 inhibitor -4% and FLuc inh inactive.
Screening COc1ccc(Cn2c(=O)[nH]c3cccnc32)cc1 returned NIH3T3 tox -13%[138 µM], HEK cytotox -19%[172 µM], hNpr1 antagonist 1%[70.6 µM], GPT2 inhibitor 5%[88.5 µM] and FLuc inh inactive.
For COc1ccc(Cl)cc1-c1ccc2c(c1)C(=O)N1CC[C@H](NC(=O)c3cccs3)C[C@H]1C(=O)N2 the results were NIH3T3 tox inconclusive, HEK cytotox 32µM*, hNpr1 antagonist -25%, GPT2 inhibitor -12% and FLuc inh inactive.
Screening COc1ccc(-c2cc(N3CCCN(C(=O)c4ccc(OC)cc4OC)CC3)n[nH]2)cc1 returned NIH3T3 tox inconclusive, HEK cytotox 40µM*, hNpr1 antagonist inconclusive, GPT2 inhibitor inconclusive and FLuc inh inactive.
COc1ccc(F)cc1-c1ccc(CN2CCCCC2C(=O)N2CCN(c3ncccn3)CC2)cc1 (centres undefined) was read as NIH3T3 tox inconclusive and HEK cytotox 45µM*.
Screening O=C1Cc2c(-c3ccccc3)n[nH]c2CN1CC1CCOCC1 returned NIH3T3 tox 50µM*, HEK cytotox 1%[172 µM], hNpr1 antagonist -9%[70.6 µM], GPT2 inhibitor 3%[88.5 µM] and FLuc inh inactive.
Screening Cc1nc2ccc(C(=O)N3CCCC(C)(Cc4ccc5c(c4)OCO5)C3)cc2o1 (centres undefined) returned NIH3T3 tox inconclusive, HEK cytotox inconclusive, hNpr1 antagonist 0%, GPT2 inhibitor 2% and FLuc inh inconclusive.
O=C1Cc2c(-c3ccccc3OCc3ccccc3)n[nH]c2CN1Cc1ccccc1 was read as NIH3T3 tox inconclusive, HEK cytotox 50µM*, hNpr1 antagonist -21%[70.6 µM], GPT2 inhibitor 4%[88.5 µM] and FLuc inh inactive.
Screening COc1ccc(OCc2nc(C3CN(C(=O)Cc4c[nH]c5ccccc45)C3)no2)cc1 returned NIH3T3 tox inconclusive, HEK cytotox 45µM*, hNpr1 antagonist inconclusive, GPT2 inhibitor inactive and FLuc inh inactive.
COc1cc(CN2CCN(Cc3ccc(-n4cccn4)cc3C)CC2CCO)cc(OC)c1 (centres undefined) was read as NIH3T3 tox inconclusive, HEK cytotox inconclusive, hNpr1 antagonist inconclusive, GPT2 inhibitor inactive and FLuc inh inactive.
Screening O=C1NC2(CCN(C(=O)c3ccccc3F)C2)OCc2ccccc21 (centres undefined) returned NIH3T3 tox -29%, HEK cytotox 0%, hNpr1 antagonist -1%, GPT2 inhibitor inactive and FLuc inh inactive.
`CC(C)=CCn1c(-c2cc(C)oc2C)cn2cc(C(=O)N[C@@H](C)C(N)=O)nc2c1=O` gave NIH3T3 tox -25%, HEK cytotox inactive, hNpr1 antagonist 1%, GPT2 inhibitor inactive and FLuc inh inactive.
`COc1cccc(CN2CC3(CCN(C)C3)c3cc(C(=O)NC4CCCCC4)ccc32)c1` (centres undefined) gave NIH3T3 tox 25µM*, HEK cytotox 56µM*, hNpr1 antagonist -10%[70.6 µM], GPT2 inhibitor inactive and FLuc inh inactive.
For Cc1cccc(C)c1-c1nnc2ccc(C(=O)NC3CC3)cn12 the results were NIH3T3 tox -24%[138 µM], HEK cytotox -10%[172 µM] and GPT2 inhibitor 4%.
O=C(CCc1ccccc1)N1CC(n2cc(COCC3CC3)nn2)C1 was read as NIH3T3 tox -9%, HEK cytotox -1% and GPT2 inhibitor inactive.
`COc1cccc([S+](=O)([O-])N2CCC3(CC(C)=NO3)C2)c1` (centres undefined) gave NIH3T3 tox -7%[138 µM], HEK cytotox inactive, hNpr1 antagonist 0%[70.6 µM], GPT2 inhibitor inactive and FLuc inh inactive.
`O=C(NC1CCCC1)C1CCCN1C(=O)c1cccc(-c2cccnc2)c1` (centres undefined) gave NIH3T3 tox 1% and HEK cytotox inactive.
Screening C=CCOC(=O)N(C)Cc1cn([C@H]2CN[C@H](C(=O)NC)C2)nn1 returned NIH3T3 tox 0%, HEK cytotox 0%, hNpr1 antagonist -8%, GPT2 inhibitor 5% and FLuc inh inactive.
Screening O=C(NCc1ccc(Cl)cc1)c1ccc2nnc(-c3cccc(C(F)(F)F)c3)n2c1 returned NIH3T3 tox inconclusive, HEK cytotox 14µM* and GPT2 inhibitor inactive.
CCOC(=O)c1ccc(NC(=O)Cn2c(N3CCN(c4ccccc4)CC3)nc(C)cc2=O)cc1 was read as NIH3T3 tox 32µM*, HEK cytotox 40µM*, hNpr1 antagonist -18%, GPT2 inhibitor -10% and FLuc inh inactive.
COc1ccc(-c2[nH]nc3ncc(-c4ccccc4F)nc23)c(C)c1 was read as NIH3T3 tox 50µM*, HEK cytotox 63µM*, hNpr1 antagonist -13%[70.6 µM], GPT2 inhibitor 1%[88.5 µM] and FLuc inh inactive.
